Screening results as filed in PubChem.
Compounds with a hit are over-represented: about 2.1% of the library has one in this group of screens.
MLL AF4-AF9 inh: inhibitors of AF4 peptide binding to AF9, primary screen, biochemical, AlphaScreen, biotin-AF4 peptide, FLAG-AF9, single point | Protein AF-9 (Homo sapiens), P42568 | inhibition, % at 10 µM | 350,000 tested, 0.47% active | AID 651704, 2012;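 active = every replicate reaching a set inhibition limit, whatever the replicate mean, cut at about 25% in these data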;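 also: 0% = plate neutral control median and 100% = total signal loss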
INS-1E GSIS act: GLuc luminescence reporter in INS-1E cells, primary screen for activators of glucose-dependent secretion of insulin. INS-1E GLuc reporter insulin secretion, 2-3 h. activation, % at 16.6 µM. AID 743287, 2014. 370,000 tested, 0.61% active;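 active = lowest replicate activation of at least 40%, so every replicate reaches that level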;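 also: 0% = median of neutral control wells and 100% = median of IBMX positive control wells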
Env fusion inh: inhibitors of HIV-1 Env-driven cell-cell fusion, primary screen, HeLa-JRFL effector, CEM21 target cells, luciferase | inhibition, % at 12.3 µM | 360,000 tested, 1.1% active;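 active = mean replicate inhibition score of at least 50 and every replicate individually at or above 50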;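 also: 0% = plate neutral controls and 100% = maraviroc near 300 nM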
PGC1a acetyl inh: inhibitors of PGC1a acetylation signal, primary screen, cell-based, U2OS, AlphaScreen, inhibitor mode; 350,000 tested, 0.17% active; inhibition, % at 15.6 µM; AlphaScreen anti-acetyl-lysine; with virally co-expressed GCN5 acetyltransferase;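 active = every replicate shows inhibition of at least 40%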;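 also: 0% = neutral control wells and 100% = positive control wells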
NSD2 inh: NSD2 histone methyltransferase inhibitors, primary screen, biochemical, AlphaScreen, single concentration, set 2; Histone-lysine N-methyltransferase NSD2 (Homo sapiens), O96028; NSD2 peptide methylation, 120 min; inhibition, % at 12.5 µM; 310,000 tested, 0.54% active; in the data active = inhibition above about 50%
Starred values were filed as active, the others as inactive; [ ] = another dose, or the depositor's remark.

For CC(C)c1ccc(NC(=O)C2=CC=CN3CCS(=O)(=O)N=C23)cc1 the results were MLL AF4-AF9 inh 0, INS-1E GSIS act 50*, Env fusion inh -27 and NSD2 inh 2.
COc1ccc2c(c1)-c1c(ssc1=S)C(C)(C)N2 was read as Env fusion inh 62* and PGC1a acetyl inh 38.
Screening CCN(CC)S(=O)(=O)c1ccc(C(=O)OCn2nnc3ccccc3c2=O)cc1 returned PGC1a acetyl inh -4 and NSD2 inh -1.
For C[C@@H]1CN([C@H](C)CO)C(=O)Cc2cc(NC(=O)NC3CCCCC3)ccc2O[C@@H]1CN(C)S(=O)(=O)c1cccs1 the results were MLL AF4-AF9 inh 2, INS-1E GSIS act -18, Env fusion inh 7[16.7 µM] and PGC1a acetyl inh -6.
Screening CCOC(=O)C1CN(S(=O)(=O)c2ccc(Cl)cc2)c2cc(S(=O)(=O)CC)ccc2O1 (stereo not given) returned MLL AF4-AF9 inh -2, INS-1E GSIS act -27, Env fusion inh 6, PGC1a acetyl inh -2 and NSD2 inh 1.
For CCCc1ccc(C(O)c2ncc(-c3cccc(F)c3)[nH]2)cc1 (stereo not given) the results were MLL AF4-AF9 inh 1, INS-1E GSIS act -13, Env fusion inh 36, PGC1a acetyl inh 43* and NSD2 inh 0.
Screening CCCCc1ccc(NC(=O)COc2ccc(C(=O)Nc3ccccc3OCC)cc2)cc1 returned INS-1E GSIS act 71*, PGC1a acetyl inh -10 and NSD2 inh -3.
C/C=C/c1ccccc1[C@@H]1[C@@H](C#N)N(C(=O)c2cccnc2)[C@H]1CO was read as MLL AF4-AF9 inh -1, INS-1E GSIS act 4 and PGC1a acetyl inh 4.
For N#Cc1nc(COc2ccccc2)oc1N1CCCCCC1 the results were MLL AF4-AF9 inh 27*, INS-1E GSIS act -4, Env fusion inh 23 and PGC1a acetyl inh -10.
`COc1ccc(OC)c(C2Nc3nc4ccccc4n3C(C)=C2C(=O)Nc2ccc(C)cc2C)c1` (stereo not given) gave INS-1E GSIS act -16, Env fusion inh 5, PGC1a acetyl inh -19 and NSD2 inh -4.
For CCSC1=C(C#N)C(c2cccc(Br)c2)CC(=O)N1 (stereo not given) the results were MLL AF4-AF9 inh -33, INS-1E GSIS act -26, PGC1a acetyl inh -3 and NSD2 inh 1.
`COc1cccc(NC(=O)Nc2nnc(Cc3ccccc3F)s2)c1` gave MLL AF4-AF9 inh 0, INS-1E GSIS act 38, Env fusion inh -5 and NSD2 inh -2.
Screening c1nc(NCc2ccc3c(c2)OCO3)c2cc(-c3ccc4c(c3)OCCO4)ccc2n1 returned MLL AF4-AF9 inh 4, INS-1E GSIS act 1 and Env fusion inh 50.
`O=C(N(c1ccccn1)c1ccccn1)C12CC3CC(CC(Cl)(C3)C1)C2` gave MLL AF4-AF9 inh -5, INS-1E GSIS act 13, Env fusion inh 73*, PGC1a acetyl inh 0 and NSD2 inh 1.
`O=C(Nc1ccc(F)c(F)c1)c1oc2ccccc2c1NC(=O)C1CCCO1` (stereo not given) gave MLL AF4-AF9 inh 0, INS-1E GSIS act 14, Env fusion inh -11, PGC1a acetyl inh -7 and NSD2 inh -2.
CSc1nc2c(c(=O)n1Cc1ccccc1)SC(C)C2 (stereo not given) was read as INS-1E GSIS act 45* and PGC1a acetyl inh 6.
`COc1ccc(CNc2nc3ccccc3n2CCN2CCCCC2)cc1` gave MLL AF4-AF9 inh 5, INS-1E GSIS act 2, Env fusion inh 9 and NSD2 inh -2.
`CC(C)CCN1CC(O)=C(c2nc(-c3ccc(Cl)cc3)cs2)C1=N` gave INS-1E GSIS act 78*, PGC1a acetyl inh 1 and NSD2 inh 0.
OC(CNCCc1ccc(C(F)(F)F)cc1)COc1cccc2ccccc12 (stereo not given) was read as INS-1E GSIS act 506*, Env fusion inh 14, PGC1a acetyl inh 8 and NSD2 inh 1.
COc1cccc(-c2ccc3c(c2)[C@@H]2[C@@H](CCN2C(=O)C2CCCC2)[C@H](CO)N3)c1 was read as MLL AF4-AF9 inh 32*, INS-1E GSIS act 8 and PGC1a acetyl inh -1.
Screening O=C1CS/C(=N/N=C/c2ccccc2)N1c1ccc(O)cc1 returned MLL AF4-AF9 inh -10, INS-1E GSIS act -14, Env fusion inh -2, PGC1a acetyl inh 18 and NSD2 inh -9.
For CC(=O)NC(c1cccc([N+](=O)[O-])c1)c1ccc2cccnc2c1O (stereo not given) the results were MLL AF4-AF9 inh 1, INS-1E GSIS act -22, Env fusion inh 23 and NSD2 inh 0.
For CC(C)(C)N1C(=O)[C@H]2[C@@H](c3ccc(Br)cc3)N3C(=O)N(c4cccc(Br)c4)C(=O)[C@@]3(Cc3ccccc3)[C@H]2C1=O the results were PGC1a acetyl inh -9.
`COc1ccc(NC(=O)N2CCCCN3[C@H](C2)[C@H](c2ccc(C4=CCCCC4)cc2)[C@@H]3CO)cc1` gave MLL AF4-AF9 inh 2, INS-1E GSIS act -3 and PGC1a acetyl inh -10.
Screening O=S(=O)(Nc1cccc(-c2ccc3nncn3n2)c1)c1cccc(F)c1 returned MLL AF4-AF9 inh 1, INS-1E GSIS act 3, Env fusion inh -8 and NSD2 inh 1.
`C[C@@H]1CN([C@@H](C)CO)C(=O)c2cc(/C=C/c3ccccc3)cnc2O[C@H]1CN(C)Cc1ccccc1F` gave MLL AF4-AF9 inh 28*, INS-1E GSIS act 0, Env fusion inh -4[16.7 µM] and PGC1a acetyl inh -22.
`O=C1CCCC2=C1C(c1cccs1)Nc1ccccc1N2` (stereo not given) gave INS-1E GSIS act -1, Env fusion inh 87* and NSD2 inh 7.
Screening CN(C(=O)COC(=O)CSc1cc(Cl)ccc1Cl)c1c(N)n(Cc2ccccc2)c(=O)[nH]c1=O returned MLL AF4-AF9 inh -4, INS-1E GSIS act -3, PGC1a acetyl inh -13 and NSD2 inh 21.
`CN1OC[C@@H]2CN(Cc3ccc4c(c3)OCO4)[C@H](c3ccc(N4CCCCC4)cc3)C[C@@H]21` gave MLL AF4-AF9 inh 33*, INS-1E GSIS act 2, Env fusion inh -4 and PGC1a acetyl inh -10.
`COc1ccc(C(=O)NCC(=O)OCC(=O)NC2CCCCCC2)cc1OC` gave MLL AF4-AF9 inh -1, INS-1E GSIS act 65*, Env fusion inh -4, PGC1a acetyl inh 4 and NSD2 inh -1.
Cc1ccc(C)c(NS(=O)(=O)c2cc(C(=O)Nc3ccccc3-c3ccccc3)ccc2C)c1 was read as INS-1E GSIS act -39, Env fusion inh 71*, PGC1a acetyl inh -9 and NSD2 inh 0.
Screening CC1CCN(Cc2c(C(=O)N/N=C/c3ccccc3O)nnn2-c2nonc2N)CC1 returned MLL AF4-AF9 inh -5, INS-1E GSIS act -12, Env fusion inh 63*, PGC1a acetyl inh 8 and NSD2 inh -4.
For CCCCCCCCN1C(=O)[C@H](CC(=O)NCCC(C)C)C[C@@]2(C(=O)OCC)CCCC=C12 the results were MLL AF4-AF9 inh 1, INS-1E GSIS act 23 and Env fusion inh 61*.
Screening COCCCN(C(=S)NC(=O)C12CC3CC(CC(C3)C1)C2)c1c(N)n(Cc2ccccc2)c(=O)[nH]c1=O returned MLL AF4-AF9 inh -1, INS-1E GSIS act -12, Env fusion inh 84*, PGC1a acetyl inh -20 and NSD2 inh -3.
